PLK1 PBD inh: qHTS for Inhibitors of PLK1-PDB (polo-like kinase 1 - polo-box domain): Primary Screen | 360,000 compounds, 2.8% hits | Potency, µM, actives largely listed as inhibitors | Plk1 PBD binding of FITC phosphopeptide, fluorescence polarization | AID 720504, 2013; note: series mostly up to about 57 µM; nearly all actives have a fitted effect of over 65% in size
JMJD2A Tudor inh: qHTS Assay for Inhibitors of JMJD2A-Tudor Domain. Lysine-specific demethylase 4A (Homo sapiens), O75164. AlphaScreen JMJD2A-Tudor / H3K4me3 peptide binding. Potency, µM (doses to about 114 µM), actives largely listed as inhibitors. 390,000 compounds, 4.4% hits; note: nearly all actives have a fitted effect of over 50% in size
VDR inhibitor: Inhibitors of the vitamin D receptor (VDR): qHTS; Vitamin D3 receptor (Homo sapiens), P11473; VDR-SRC2-3 peptide fluorescence polarization, 2 h; Potency, µM, most hits filed as inhibitors; 400,000 compounds, 0.93% hits
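Two reagent solutions held at 4 deg C in the dark were dispensed, compounds pinned at 23 nl, and the mixture incubated 2 h at room temperature. Read-out: fluorescence polarization of VDR–SRC2-3 peptide binding.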
HP1b chromo inh: HTS for Inhibitors of HP1-beta Chromodomain Interactions with Methylated Histone Tails; Chromobox protein homolog 1 (Homo sapiens), P83916; AlphaScreen HP1-beta / biotin-H3K9me3 peptide binding; Potency, µM (doses to about 114 µM), most hits filed as inhibitors; 390,000 compounds, 0.56% hits; note: nearly all actives have a fitted effect of over 70% in size
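HP1-beta protein (50 nM final) preincubated 30 min at room temperature with biotinylated H3(1-18)K9me3 peptide (50 nM) in PBS pH 7.4, 0.01% Tween-20, then compound added for 30 min. AlphaScreen streptavidin donor/nickel chelate acceptor beads (10 ug/mL final), 30 min dark, luminescence read.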
G9a inh: qHTS Assay for Inhibitors of Histone Lysine Methyltransferase G9a; Histone-lysine N-methyltransferase EHMT2 (Homo sapiens), Q96KQ7; G9a H3K9 monomethylation, AlphaScreen, 2 h; Potency, µM (doses to about 102 µM), most hits filed as inhibitors; 350,000 compounds, 8.8% hits; AID 504332, 2011; note: nearly all actives have a fitted effect of over 75% in size
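Quantitative HTS format: methyltransferase activity on a biotin-tagged H3K9 peptide is measured by AlphaScreen, using a rabbit anti-monomethyl-H3K9 antibody with streptavidin donor and anti-IgG acceptor beads. Final levels are 20 nM enzyme, 500 nM peptide, 20 uM SAM; 2 h RT.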
BAZ2B inh: qHTS Assay for Inhibitors of BAZ2B | Bromodomain adjacent to zinc finger domain protein 2B (Homo sapiens), Q9UIF8 | AlphaScreen BAZ2B-H3K14Ac peptide displacement | Potency, µM (top dose mostly 114 µM), hits mostly inhibitors | 360,000 compounds, 4.4% hits; note: nearly all actives have a fitted effect of over 60% in size
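Inhibition is scored as reduced AlphaScreen emission. The BAZ2B/b-H3(5-23)K14Ac complex (50 nM each) in PBS pH 7.4, 0.01% Tween-20 meets compound (up to 110 uM) for 30 min at RT before bead addition.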
Numbers stand for hits; ! = not confirmed by another sample; [ ] = dose if it differs, or a comment. Compounds with a hit are over-represented: about 11% of the library has one in this group of screens. Calls come from the whole dose curve; as a rule, active = well fitted curve in the direction sought with a large enough effect; inconclusive = small, poorly fitted or top-dose-only effect, or another doubt; inactive = no such curve, though single readings can be large; an effect the other way counts as inactive or inconclusive.

What do the screens show for `CCCCn1c(O)c(C=Nc2c(C)n(C)n(-c3ccccc3)c2=O)c(=O)[nH]c1=O`?
PLK1 PBD inh: inactive; JMJD2A Tudor inh: inactive; VDR inhibitor: inactive; HP1b chromo inh: inactive; G9a inh: 56µM; BAZ2B inh: inactive

Results for Cc1cccnc1 ?
PLK1 PBD inh: inactive; JMJD2A Tudor inh: inactive; VDR inhibitor: inactive; HP1b chromo inh: inactive; G9a inh: inactive[0.501 µM]; BAZ2B inh: inactive

How did CNC(C(=O)c1ccccc1)C(OC(C)=O)c1cccc([N+](=O)[O-])c1 (centres undefined) do in these assays?
PLK1 PBD inh: inactive; JMJD2A Tudor inh: inactive; VDR inhibitor: inactive; HP1b chromo inh: inactive; G9a inh: 50µM; BAZ2B inh: inactive

How did CCCCC/C=C\C/C=C\C/C=C\CCCCC(=O)NCCc1ccc(O)c(O)c1 do in these assays?
VDR inhibitor: inactive

Results for CCc1ccc(N2C(=O)CC(=O)NC2=O)cc1 ?
PLK1 PBD inh: inactive; JMJD2A Tudor inh: inactive; VDR inhibitor: inactive; HP1b chromo inh: inactive; G9a inh: inconclusive; BAZ2B inh: inactive

Results for O=C(O)[C@@H]1Cc2[nH]cnc2C(c2cccnc2)N1 (some centres undefined) ?
VDR inhibitor: inactive

How did CCc1ccc(-n2nc(C)c3c(C(=O)NCCc4ccc(OC)c(OC)c4)cc(C)nc32)cc1 do in these assays?
JMJD2A Tudor inh: inactive; VDR inhibitor: inactive; HP1b chromo inh: inactive; G9a inh: inactive; BAZ2B inh: inactive

What do the screens show for `Cc1cc(=O)oc2cc(Oc3ccc([N+](=O)[O-])cc3C(F)(F)F)ccc12`?
PLK1 PBD inh: inactive; JMJD2A Tudor inh: inconclusive; VDR inhibitor: inactive; HP1b chromo inh: inactive

Results for COc1ccc(CNCCc2ccc(Cl)cc2)c(OC)c1OC ?
PLK1 PBD inh: inactive; JMJD2A Tudor inh: 32µM; VDR inhibitor: inactive; HP1b chromo inh: inconclusive; G9a inh: 35µM; BAZ2B inh: inconclusive

What do the screens show for `N#CC1(c2ccccc2)CCN(C2CC(=O)N(c3ccc4c(c3)OCO4)C2=O)CC1` (centres undefined)?
PLK1 PBD inh: inactive; JMJD2A Tudor inh: inactive; VDR inhibitor: inactive; HP1b chromo inh: inactive; G9a inh: 22µM; BAZ2B inh: inactive

Results for C=CCN1C(=O)NC(=O)/C(=C/c2ccc(N(C)C)c(Br)c2)C1=O ?
PLK1 PBD inh: 6.7µM; JMJD2A Tudor inh: inactive; VDR inhibitor: 79µM; HP1b chromo inh: inactive; G9a inh: 16µM; BAZ2B inh: inactive

How did COc1ccccc1C(=O)Nc1ccc2c(c1)CC1(C(=O)N(C)C(=O)N(C)C1=O)C1CCCN21 (centres undefined) do in these assays?
PLK1 PBD inh: inactive; JMJD2A Tudor inh: inactive; VDR inhibitor: inactive; HP1b chromo inh: inactive; G9a inh: 32µM; BAZ2B inh: inactive

How did CCCn1c(=O)n(C)c(=O)c2c(SCC(=O)NC34CC5CC(CC(C5)C3)C4)nc(CC(C)C)nc21 do in these assays?
PLK1 PBD inh: 30µM; JMJD2A Tudor inh: inactive; VDR inhibitor: inactive; HP1b chromo inh: inactive; G9a inh: inactive; BAZ2B inh: inactive

What do the screens show for `CN1CCCC1c1cccnc1` (centres undefined)?
PLK1 PBD inh: inactive; JMJD2A Tudor inh: inactive; VDR inhibitor: inactive; HP1b chromo inh: inactive

What do the screens show for `COc1cccc(C(C#N)N2CCCCC2)c1O` (centres undefined)?
PLK1 PBD inh: inactive; JMJD2A Tudor inh: inactive; VDR inhibitor: inactive; HP1b chromo inh: inactive; G9a inh: inconclusive; BAZ2B inh: inactive

How did CC(=O)OC1CC2C(C)(C)C(=O)C=C[C@]2(C)C2CC[C@]3(C)C(=CC(=O)OC3c3ccoc3)[C@]12C (some centres undefined) do in these assays?
VDR inhibitor: 20µM; G9a inh: inactive[2.33 µM]

Results for COc1cc2c(c(OC)c1OC)-c1ccc(O)cc1C(NC(C)=O)CC2 (centres undefined) ?
PLK1 PBD inh: inactive; JMJD2A Tudor inh: inactive; VDR inhibitor: inactive; HP1b chromo inh: inactive

Results for O=[N+]([O-])/C=C1\NCCN1Cc1ccc(Cl)nc1 ?
PLK1 PBD inh: inconclusive; JMJD2A Tudor inh: inactive; VDR inhibitor: inactive; HP1b chromo inh: inactive; G9a inh: 50µM!; BAZ2B inh: inactive

Results for CC(=O)OCOCC(=O)OCO[P+](=O)C(OCOC(C)=O)c1cc([N+](=O)[O-])ccc1Oc1ccc(Br)cc1 (centres undefined) ?
VDR inhibitor: inactive; G9a inh: inactive

What do the screens show for `COC(=O)c1c(NC(=O)C2CC=CCC2C(=O)O)sc2c1CCCCC2` (centres undefined)?
PLK1 PBD inh: inconclusive; JMJD2A Tudor inh: inactive; VDR inhibitor: inactive; HP1b chromo inh: inconclusive; BAZ2B inh: inconclusive

What do the screens show for `COc1ccccc1-c1nn2c(=O)cc(CN3CCN(C(=O)COc4ccccc4Cl)CC3)nc2s1`?
JMJD2A Tudor inh: inactive; VDR inhibitor: inactive; HP1b chromo inh: inactive; G9a inh: inactive; BAZ2B inh: inactive

How did Cc1cccc(C(=O)Nc2ccc3c(c2)CC2(C(=O)N(C)C(=O)N(C)C2=O)C2CCCN32)c1 (centres undefined) do in these assays?
PLK1 PBD inh: inactive; JMJD2A Tudor inh: inactive; VDR inhibitor: inactive; HP1b chromo inh: inactive; G9a inh: 28µM; BAZ2B inh: inactive

How did Oc1cccc2nc3ccccc3nc12 do in these assays?
PLK1 PBD inh: inactive; JMJD2A Tudor inh: inconclusive; VDR inhibitor: inactive; HP1b chromo inh: inactive; G9a inh: 28µM; BAZ2B inh: inconclusive

Results for CCC1CN2CCC1CC2C(O)c1ccnc2ccc(OC)cc12 (centres undefined) ?
VDR inhibitor: inactive; G9a inh: inactive[2.33 µM]

Results for COc1c(/C=C2/C(=O)NC(=O)N(C)C2=O)c(CCN(C)C(=O)c2ccccc2)cc2c1OCO2 ?
PLK1 PBD inh: 27µM; JMJD2A Tudor inh: inactive; VDR inhibitor: inactive; HP1b chromo inh: inactive; G9a inh: inactive; BAZ2B inh: inactive

Results for Brc1c(NC2=NCCN2)ccc2nccnc12 ?
VDR inhibitor: 45µM; G9a inh: 19µM!; BAZ2B inh: inactive

Results for CC(C)c1ccc(Oc2cccc3c2S(=O)(=O)N(C2CCCC2)CC(COCc2ccccc2)O3)cc1 (centres undefined) ?
PLK1 PBD inh: inactive; JMJD2A Tudor inh: inactive; VDR inhibitor: inactive; HP1b chromo inh: inactive

Results for O=[N+]([O-])c1ccc(CNCCc2ccccc2)cc1 ?
PLK1 PBD inh: inactive; JMJD2A Tudor inh: 20µM; VDR inhibitor: inactive; HP1b chromo inh: inconclusive; G9a inh: 7.9µM; BAZ2B inh: 50µM

Bioassay records deposited in PubChem by National Center for Advancing Translational Sciences (NCATS).
